Results on 14 compounds are retold here after PubChem BioAssay (Tox21).

Molecules are shown by their SMILES. Values without a mark were called inactive. Records with an inconclusive call do not appear. Activity calls are given as the source filed them. Unless noted, calls follow the shape of the dose curve; as a rule, active = well fitted curve in the direction sought with a large enough effect in the repeat runs; inconclusive = weak or mixed curves; inactive = no such curve, though single readings can be large; an effect the other way counts as inactive or inconclusive.

The nature of assay [1]: qHTS assay to test for compound auto fluorescence at 535 nm (green) in HEK293 cells (AID 720680).
The nature of assay [2]: qHTS assay to test for compound auto fluorescence at 460 nm (blue) in HEK293 cell free culture (AID 720681). In outline: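 Test compounds were pinned into cell-free culture medium (DMEM with 10% FBS) and fluorescence was read directly at Ex/Em 405/460 nm. Signals were expressed as fluorescence equivalents of triamterene, with DMSO vehicle as control.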
A short description of assay [3]: qHTS assay to test for compound auto fluorescence at 535 nm (green) in HEK293 cell free culture (AID 720682). In short, it runs like this:
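Intrinsic compound fluorescence is measured in culture medium containing 10% FBS, with excitation at 485 nm and detection at 535 nm, referenced to fluorescein.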

Assay [4] in a line: qHTS assay to test for compound auto fluorescence at 590 nm (red) in HEK293 cell free culture (AID 720683). In short, it runs like this:
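Tox21 10K library compounds were pinned into cell-free DMEM with 10% FBS and fluorescence was read at excitation 540 nm. Activity is expressed as Rose Bengal sodium equivalency.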

A short description of assay [5]: qHTS assay to test for compound auto fluorescence at 590 nm (red) in HepG2 cell free culture (AID 720684). In outline: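 Measured in medium alone (MEM containing 10% FBS) following pintool addition of compound; emission at 590 nm with 540 nm excitation, referenced to Rose Bengal sodium.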
A short description of assay [6]: qHTS assay to test for compound auto fluorescence at 460 nm (blue) in HepG2 cell free culture (AID 720685). In short, it runs like this:
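Compound (23 nL) or DMSO pinned into cell-free MEM with 10% FBS; blue fluorescence read at 405/460 nm excitation/emission, expressed as auto-fluorescence equivalency to triamterene.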

The nature of assay [7]: qHTS assay to test for compound auto fluorescence at 535 nm (green) in HepG2 cell free culture (AID 720686).
Assay [8] is described as follows: qHTS assay to test for compound auto fluorescence at 460 nm (blue) in HepG2 cells (AID 720687). In short, it runs like this: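 Cells (2,000/well in MEM with 10% FBS) attached overnight at 37 C, then were exposed to compound or DMSO for 1 hr at 37 C, 5% CO2. Fluorescence read at Ex/Em 405/460 nm, expressed as triamterene-equivalent signal.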
Assay [9] in a line: qHTS assay to identify small molecule antagonists of the glucocorticoid receptor (GR) signaling pathway - cell viability counter screen (AID 720693). Also: nearly all actives have a fitted effect of over 55% in size.
A short description of assay [10]: qHTS assay for identifying genotoxic compounds that show differential cytotoxicity against isogenic chicken DT40 cell lines with known DNA damage response pathways - wild type cell line (AID 743012). Also: nearly all actives have a fitted effect of over 60% in size. Also: potency is read from the fitted curve at half-maximal effect. In short, it runs like this:
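Wild type DT40, 300 cells/well, ~0.5 h settle at 37 C/5% CO2; compounds in DMSO added by pintool; 40 h at 37 C/5% CO2; CellTiter-Glo, 30 min RT; luminescence.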

Assay [11] is described as follows: qHTS assay for identifying genotoxic compounds that show differential cytotoxicity against isogenic chicken DT40 cell lines with known DNA damage response pathways - Rev3 mutant cell line (AID 743014). Also: nearly all actives have a fitted effect of over 55% in size. Also: potency is read from the fitted curve at half-maximal effect.
A short description of assay [12]: qHTS assay for identifying genotoxic compounds that show differential cytotoxicity against isogenic chicken DT40 cell lines with known DNA damage response pathways - Rad54/Ku70 mutant cell line (AID 743015). Also: nearly all actives have a fitted effect of over 60% in size. Also: potency is read from the fitted curve at half-maximal effect.
Assay [13] in a line: qHTS assay to identify small molecule antagonists of the androgen receptor (AR) signaling pathway - cell viability counter screen (AID 743033; also: nearly all actives have a fitted effect of over 45% in size).
Assay [14] is described as follows: qHTS assay to identify small molecule antagonists of the androgen receptor (AR) signaling pathway using the MDA cell line - cell viability counter screen (AID 743041; also: nearly all actives have a fitted effect of over 45% in size). In outline:
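Viability counter screen run alongside the AR antagonist reporter: cells seeded 5 h before compound, R1881 added, 16 h incubation at 37C without CO2, fluorescent CellTiter-Fluor signal quantified.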

In assay [15] the target is Glucocorticoid receptor (Homo sapiens) (UniProt P04150). In words: qHTS assay to identify small molecule agonists of the glucocorticoid receptor (GR) signaling pathway (AID 720691; active = well fitted activation curve with a large enough effect in the signal ratio in the repeat runs, not every such curve was filed as active; the % refers to the signal ratio). In short, it runs like this:
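Fluorescence intensity from LiveBLAzer B/G FRET substrate (2 h, room temperature) reports beta-lactamase expression driven by the glucocorticoid response element in GR-bla HeLa cells after 18 h compound exposure at 37 C.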

The target in assay [16] is Androgen receptor (Homo sapiens) (UniProt P10275). Description: qHTS assay to identify small molecule antagonists of the androgen receptor (AR) signaling pathway (AID 743035; active = well fitted inhibition curve with a large enough effect in the signal ratio in the repeat runs, not every such curve was filed as active; the % refers to the signal ratio; also: potency is read from the fitted curve at half-maximal effect). In short, it runs like this: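 Fluorescence from a beta-lactamase FRET substrate (LiveBLAzer B/G, 2 h, room temperature) measured inhibition of R1881-stimulated signaling in GeneBLAzer AR-UAS-bla HEK293 cells exposed to compound for 16 h at 37C.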

Assay [17] shares this target. Description: qHTS assay to identify small molecule agonists of the androgen receptor (AR) signaling pathway (AID 743036; active = well fitted activation curve with a large enough effect in the signal ratio in the repeat runs, with a control signal flat, not every such curve was filed as active; the % refers to the signal ratio). In short, it runs like this: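 Agonist activity was scored by beta-lactamase reporter fluorescence in stably transfected HEK293 cells exposed to compounds for 16 h at 37C and 5% CO2. Substrate loading took 2 h at room temperature.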
The target is the same in assay [18]. In words: qHTS assay to identify small molecule agonists of the androgen receptor (AR) signaling pathway using the MDA cell line (AID 743040; also: nearly all actives have a fitted effect of over 20% in size). In outline: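 Luminescence from ONE-Glo, read after 30 min at room temperature, reflects MMTV-driven luciferase in MDA-kb2 cells (AR- and GR-responsive). Treatment lasted 16 h at 37C, 0% CO2.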
Assay [19] shares this target. Description: qHTS assay to identify small molecule antagonists of the androgen receptor (AR) signaling pathway using the MDA cell line (AID 743042; also: nearly all actives have a fitted effect of over 55% in size). In outline:
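MDA-kb2 cells (human breast carcinoma, stably carrying an MMTV-luciferase reporter responsive to AR and GR) were plated at 3,000 cells/well and preincubated 5 hr at 37C, then given compound plus R1881 agonist for 16 h. ONE-Glo luminescence was read.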

Assay [20] addresses Glucocorticoid receptor (Homo sapiens) (UniProt P04150). Description: qHTS assay to identify small molecule antagonists of the glucocorticoid receptor (GR) signaling pathway (AID 720692; active = well fitted inhibition curve with a large enough effect in the signal ratio in the repeat runs, not every such curve was filed as active; the % refers to the signal ratio). In outline:
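HeLa GR-bla cells; cmpd + dex 5 nM final, 18 h 37 C; LiveBLAzer B/G FRET substrate 2 h RT; fluorescence intensity read. Antagonist mode, qHTS.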

Sequence of Androgen receptor (Homo sapiens) (P10275 whole entry, looked up): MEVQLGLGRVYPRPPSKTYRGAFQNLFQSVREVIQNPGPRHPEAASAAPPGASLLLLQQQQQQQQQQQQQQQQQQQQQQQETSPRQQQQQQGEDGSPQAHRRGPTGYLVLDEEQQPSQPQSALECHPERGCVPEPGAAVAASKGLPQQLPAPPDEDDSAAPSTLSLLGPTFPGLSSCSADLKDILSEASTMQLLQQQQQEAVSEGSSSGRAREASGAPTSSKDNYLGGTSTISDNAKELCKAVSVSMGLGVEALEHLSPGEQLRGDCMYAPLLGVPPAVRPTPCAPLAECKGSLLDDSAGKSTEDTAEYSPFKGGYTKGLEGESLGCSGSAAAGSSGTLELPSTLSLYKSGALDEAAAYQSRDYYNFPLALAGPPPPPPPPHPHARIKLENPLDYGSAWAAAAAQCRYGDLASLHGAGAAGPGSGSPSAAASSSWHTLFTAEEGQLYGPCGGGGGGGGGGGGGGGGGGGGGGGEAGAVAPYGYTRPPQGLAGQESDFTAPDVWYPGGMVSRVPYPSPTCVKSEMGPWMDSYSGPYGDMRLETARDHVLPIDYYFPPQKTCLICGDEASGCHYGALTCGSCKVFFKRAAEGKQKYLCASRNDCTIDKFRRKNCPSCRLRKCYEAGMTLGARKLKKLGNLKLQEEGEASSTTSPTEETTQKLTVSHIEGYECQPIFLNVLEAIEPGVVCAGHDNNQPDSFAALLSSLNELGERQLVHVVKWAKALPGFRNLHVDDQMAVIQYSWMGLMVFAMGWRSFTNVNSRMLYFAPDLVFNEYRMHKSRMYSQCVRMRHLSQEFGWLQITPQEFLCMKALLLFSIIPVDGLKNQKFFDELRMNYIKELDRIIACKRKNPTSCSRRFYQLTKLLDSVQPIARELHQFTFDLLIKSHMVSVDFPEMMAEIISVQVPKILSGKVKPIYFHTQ
Sequence of Glucocorticoid receptor (Homo sapiens) (P04150 whole entry, looked up): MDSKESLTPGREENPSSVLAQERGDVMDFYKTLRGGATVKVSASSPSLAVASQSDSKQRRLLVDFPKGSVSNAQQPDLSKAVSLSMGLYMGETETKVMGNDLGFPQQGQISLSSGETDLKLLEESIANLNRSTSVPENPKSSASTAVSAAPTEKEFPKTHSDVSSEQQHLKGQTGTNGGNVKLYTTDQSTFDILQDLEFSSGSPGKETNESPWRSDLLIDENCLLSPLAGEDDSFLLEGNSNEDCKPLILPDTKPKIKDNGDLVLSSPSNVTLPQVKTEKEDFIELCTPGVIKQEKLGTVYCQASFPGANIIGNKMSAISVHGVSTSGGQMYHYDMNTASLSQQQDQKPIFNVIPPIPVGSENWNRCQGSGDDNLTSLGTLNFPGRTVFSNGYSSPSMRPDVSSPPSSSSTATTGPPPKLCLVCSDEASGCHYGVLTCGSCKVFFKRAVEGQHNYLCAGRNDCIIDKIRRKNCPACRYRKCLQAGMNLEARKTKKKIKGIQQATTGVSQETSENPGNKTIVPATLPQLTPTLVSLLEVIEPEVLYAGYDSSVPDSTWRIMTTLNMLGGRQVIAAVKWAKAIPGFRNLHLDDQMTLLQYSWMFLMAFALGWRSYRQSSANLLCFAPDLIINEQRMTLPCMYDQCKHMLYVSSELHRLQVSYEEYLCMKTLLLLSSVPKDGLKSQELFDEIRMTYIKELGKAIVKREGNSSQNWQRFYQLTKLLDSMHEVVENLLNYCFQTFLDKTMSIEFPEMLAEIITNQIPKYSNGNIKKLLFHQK

As for `CN(c1nccc(=O)[nH]1)C1CCN(c2nc3ccccc3n2Cc2ccc(F)cc2)CC1`, the call in assay [1], in [3], in [4], in assay [5] and in assay [7] was inactive. Moreover, the Potency entry in assay [2], in [6], in assay [8], in [9], in assay [10] and in assay [11] was “inactive” in each case. Also, the Potency result in assay [12], in [13] and in [14] was “inactive” each time.

With `SC1CCCC1`, the call in [1], in [3], in assay [4], in assay [5] and in assay [7] was inactive. Also, the Potency entry in assay [2], in [6], in [8], in [9], in [10] and in assay [11] was “inactive” in each case. The Potency entry in [13] and in assay [14] was “inactive” in each case.

For `CCCCCOC(=O)c1ccc(O)cc1`, the compound was called inactive in [1], in assay [3], in assay [4], in assay [5] and in [7]. For the same compound, the Potency result in assay [2], in [6], in assay [8], in assay [15], in assay [9] and in [14] was “inactive” throughout. In assay [12], the Potency is 61.9 µM (active).

With `CCC(C)N(C)C(=O)c1cc2ccccc2c(-c2ccccc2Cl)n1` (stereo not given), the compound was called inactive in assay [1], in assay [3], in assay [4], in assay [5], in [7] and in [17]. For the same compound, the Potency entry in assay [2], in [6], in assay [8], in assay [9], in [13] and in assay [18] was “inactive” throughout. Moreover, the Potency entry in assay [14] was “inactive”. Besides, the Potency in [10] is 15.7 µM (active); in assay [11], 14 µM (active); in [12], 14 µM (active); in assay [16] it was 28.2 µM (active).

For `O=CNc1ccccc1`, the compound was called inactive in assay [1], in assay [3], in assay [4], in assay [5] and in assay [7]. Besides, the Potency entry in [2], in assay [6], in assay [8], in assay [15], in [9] and in [10] was “inactive” throughout. The Potency entry in assay [12], in [13] and in assay [14] was “inactive” throughout.

With `NCCCN(CCO)CCO`, the result in [1], in assay [3], in assay [4], in assay [5], in assay [7] and in assay [17] was inactive. The Potency result in [2], in assay [6], in [8], in assay [9], in assay [10] and in assay [11] was “inactive” throughout. For the same compound, the Potency result in assay [12], in assay [18], in assay [14] and in assay [19] was “inactive” throughout.

`N[C@H]1C(O)O[C@H](CO)[C@H](O)[C@@H]1O` (stereo not given in full): the outcome in [1], in assay [3], in [4], in assay [5], in assay [7] and in [17] was inactive. In addition, the Potency result in assay [2], in [6], in assay [8], in assay [9], in assay [10] and in assay [11] was “inactive” throughout. The Potency entry in assay [12], in assay [13], in assay [16], in [18], in assay [14] and in [19] was “inactive” throughout.

Turning to `Cc1ncsc1CCO`, the compound was called inactive in assay [1], in [3], in [4], in assay [5] and in assay [7]. Moreover, the Potency result in [2], in assay [6], in [8], in assay [9], in assay [10] and in [11] was “inactive” in each case. Also, the Potency entry in assay [12] and in assay [14] was “inactive” each time.

Regarding `Cn1c(NCCN(CCO)CCCc2ccc([N+](=O)[O-])cc2)cc(=O)n(C)c1=O`, the compound was called inactive in [1], in assay [3], in [4], in assay [5] and in assay [7]. For the same compound, the Potency entry in [2], in [6], in [8], in assay [20], in assay [9] and in assay [10] was “inactive” each time. Moreover, the Potency entry in assay [11], in assay [12] and in [14] was “inactive” in each case.

As for `COc1ccc(C(C)=O)cc1`, the outcome in assay [1], in [3], in [4], in assay [5], in [7] and in [17] was inactive. Further, the Potency entry in [2], in [6], in assay [8], in [9], in assay [10] and in assay [11] was “inactive” throughout. Besides, the Potency entry in [12], in assay [13], in [16], in [18], in [14] and in assay [19] was “inactive” in each case.

Turning to `Cc1ccc2c(ccc3ccccc32)c1`, the compound was classed as inactive in [1], in assay [3], in [4], in [5] and in assay [7]. Moreover, the Potency result in assay [2], in assay [6], in [8], in assay [9], in [10] and in [11] was “inactive” each time. In addition, the Potency entry in assay [13] and in assay [14] was “inactive” in each case.

Regarding `Cc1ccc(O)c([C@H](CCN(C(C)C)C(C)C)c2ccccc2)c1`, the compound was called inactive in assay [1], in assay [3], in [4], in assay [5] and in assay [7]. Also, the Potency entry in assay [2], in [6], in assay [8], in assay [15], in [9] and in [14] was “inactive” in each case. Besides, the Potency in assay [10] is 26.6 µM (active).

As to `CC(=O)Nc1ccc(/C=N/NC(N)=S)cc1`, the compound was called inactive in [1], in assay [3], in [4], in assay [5] and in [7]. The Potency entry in assay [2], in assay [6], in [8], in assay [9], in assay [10] and in assay [11] was “inactive” each time. The Potency result in [13] and in assay [14] was “inactive” each time.

With `C=C(C)C(=O)OCCN(C)C`, the outcome in assay [1], in [3], in assay [4], in assay [5] and in [7] was inactive. In addition, the Potency result in assay [2], in assay [6], in [8], in assay [9], in [10] and in [11] was “inactive” throughout. Further, the Potency entry in [12] and in [14] was “inactive” each time.
